# Screens as filed in PubChem.
# Pf Dd2 inh: Plasmodium falciparum Dd2 growth inhibition. 120,000 tested, 4.3% active. P. falciparum Dd2 growth, SYBR Green, 72 h. Potency, µM (doses to about 28.9 µM), without a hit: at the top dose activity, negative = inhibition, most hits filed as inhibitors; active = well fitted inhibition curve with a large enough effect;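 also: plate controls were DMSO vehicle for no effect and reference drug for full effect; nearly all actives have a fitted effect of over 65% in size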
#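 Readout: SYBR Green fluorescence, 485 nm excitation, 535 nm emission, after ~16 h lysis at 37C. Before that, Dd2-infected red cells (2.5% hematocrit) grew 72 h with compound, 29 uM top final concentration.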
# The depositor's hits bear a star; i = inactive; ! = not confirmed by another sample; [ ] = dose if it differs, or a comment. Many of the other results were omitted from the sample, so hits are more common in it than they were. Potency is read from the fitted curve at half-maximal effect.
SMILES,Pf Dd2 inh
O=C1COCCN1c1cc(-c2cnc3[nH]ccc3c2)cn2cncc12,4%[44.1 µM]
O=C(NCCC1CCN(C(=O)Nc2ccc(F)cc2F)CC1)c1cccc(F)c1,-23%
CCN(CC)C(=O)c1cc2c(s1)CCC(C(=O)NCc1c(C)nn(C)c1C)C2 (stereo not drawn),5%
Cc1cccc(C(=O)Nc2cccc(-c3ccc(N4CCN(C)CC4)nn3)c2)c1,13µM*
Cc1cc(NC(=O)CN2C(=O)c3cccnc3Sc3ccccc32)ccc1Br,11µM*
Fc1cccc(-c2[nH]ncc2CN2CCN(c3cccnc3)CC2)c1,-19%
CCCN(CC1CCOC1)S(=O)(=O)c1ccccc1CC (stereo not drawn),7%[5.79 µM]
O=C(COc1ccc(-c2nnc3n2CCCC3)cc1)Nc1ccc(F)cc1,5.6µM*
COCCc1noc([C@@H]2CN(C(=O)CC3=CCCCC3)C[C@H]2CO)n1,-13%
CC(C)CCNC(=O)C1CC(=O)N(c2n[nH]c3cc(Br)ccc23)C1 (stereo not drawn),-5%
CCCNC(=O)N1CC(Oc2ccccc2-c2nc(CCOC)no2)C1,-16%
O=C(c1ccccn1)N1CCC(N2CC(OCC3CC3)C23CCOCC3)CC1 (stereo not drawn),-8%
N#Cc1ccc(C(=O)N2CCN3C(=O)N(Cc4ccccc4)C(=O)[C@H]3C2)cc1,-13%[44.1 µM]
CCNC(=O)c1ccc(-n2c(-c3ccccc3)cc3c2CCCCC3)cc1,-2%
CN(Cc1cc(-c2ccccc2)on1)C(=O)c1cn(Cc2ccc(F)cc2)nn1,3%
CCOc1ccccc1CNC(=O)c1cc2cn(C(C)C)cc2s1,-12%
O=C(c1ccccn1)N1CCC(Cc2nc(C3CCOCC3)no2)CC1,10%
CC1=C[C@@H](CN2CCN(c3ncccn3)CC2)[C@H](C(C)C)C[C@H]1Cc1nnc(-c2cncn2C)o1,-6%
COc1ccc(-c2cc(C(F)(F)F)n3nc(C(=O)Nc4cccc(Cl)c4C)cc3n2)cc1,39%
COc1ccccc1CCC(=O)NC(C)C(=O)N1CCN(c2ccccn2)CC1 (stereo not drawn),i
COc1ccc(-c2c3c(=O)n(C)c(=O)n(C)c3c3c(-c4cccc(C)c4)nc4ccccc4n23)cc1,40%
COc1ccccc1Cc1nc(-c2nnn3c2COC(c2ccc(Cl)cc2)C3)no1 (stereo not drawn),-22%
CN1CCN(c2ccc3ncc(Nc4ccc5c(c4)OCCO5)n3n2)CC1,7.9µM*
COc1ccc(OC2CN(C(=O)c3ccc(C(F)(F)F)cc3)C2)cc1,60%
COc1ccc(CN2C(=O)[C@@H]3C[C@@H](O)CN3C3(CN(Cc4cccc(OC)c4)C3)C2=O)cc1,i
SMILES,Pf Dd2 inh
COc1ccc(C(=O)NC2CCN(c3cn[nH]c(=O)c3)CC2)cn1,8%
CC(C)C(=O)N1CCCN(S(=O)(=O)c2ccccc2)CCC(=O)NCC1,-14%
COc1ccc(-c2[nH]c3ccccc3c2SCCNC(=O)c2ccc(S(=O)(=O)N(C)C)cc2)cc1,7.9µM*
Cc1ccc(Cl)cc1NC(=O)Cn1c(C)cc2nc3n(c(=O)c21)CCC3,i
O=C(c1cccc(F)c1)N1CCC(Oc2ccccc2-c2nc(C3CCOCC3)no2)C1 (stereo not drawn),-2%
Cc1nc(C)c(C(=O)N2[C@@H]3CC[C@H]2CC(NC(=O)c2ccncc2)C3)s1 (stereo partly drawn),i
O=C(CC1CCCCC1)N1CCN(c2cc(-c3ccccc3)[nH]n2)CC1,-8%
Cc1nnc(CN(C)C(=O)CC(c2ccccc2)c2ccc(Cl)cc2)o1 (stereo not drawn),-2%
CCOc1ccc(C2c3c(-c4ccccc4O)n[nH]c3C(=O)N2Cc2ccncc2)cc1 (stereo not drawn),14µM*
Cc1nc([C@@H]2CN(S(=O)(=O)C(C)C)C[C@H]2C(N)=O)n[nH]1,15%
O=C(NC1CCCC1)N1CCC2(C1)C(=O)N(CCc1ccccc1)c1ccccc12 (stereo not drawn),7.9µM*!
CCc1ccccc1NC(=O)c1ccc2c(c1)c(C)c(C)n2Cc1ccccc1,11µM*
COc1ccc(C2Cn3cnc(C(=O)N4CCC(C(=O)NC(C)C)CC4)c3CO2)cc1 (stereo not drawn),-19%
COc1ccc(C2C=C(c3ccccc3)Nc3nc(NC(=O)c4ccc(C)cc4)nn32)cc1 (stereo not drawn),13µM*
O=c1n(-c2ccc(F)cc2F)nc2n1CCN(Cc1cccc3ccccc13)C2,i
CN1C(=O)CS(=O)(=O)C12CCNCC2,2%
COc1ccccc1CN1CC2(C1)C(=O)N(CCCN1CCCC1=O)C(=O)[C@@H]1C[C@@H](O)CN12,28%
Cc1noc([C@H]2CCN(C(=O)COc3ccccc3)C[C@H]2NC(=O)C2CC2)n1,8%[5.79 µM]
Cc1nc(NCCNS(C)(=O)=O)cc(C2CC(O)C2)n1 (stereo not drawn),i
Cc1cc(C2CC(C(=O)NCc3ccco3)CN(C(=O)NC(C)C)C2)ccc1F (stereo not drawn),-22%
COCCNC(=O)C1COC2(CCC(C)CC2)N1C(=O)c1ccccc1C (stereo not drawn),-4%
